Calls of active or inactive are those of the source.

The test system of assay [1] is Human papillomavirus type 1a protein E7 (residues 44-93). The assay can be described thus: small molecules binding HPV E7 44-93 – biochemical, small-molecule microarray, residues 44-93, 635 nm fluorescence, primary screen (AID 1108).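 Further: E7 fragment applied at 1 µg/mL in TBST for 1 h at 4 C; score combines spot fluorescence with its signal to noise ratio.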 To be noted: fluorescence 635 nm, higher = more signal.
A short description of assay [2]: hepatitis C replication reporter changes, two-sided – Huh7 cells, luciferase reporter, HCV replication inhibitor project, primary screen (AID 1109).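 Further: huh7 hepatoma cells harbouring a luciferase neomycin HCV replicon reporter; luciferase luminescence as measure of HCV replicon replication; test concentration not given here.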 To be noted: Huh7 HCV replicon luciferase reporter, 48 h; higher = more signal.
The target of assay [3] is Left-right determination factor 2 (Homo sapiens) (UniProt O00292). The assay can be described thus: small molecules binding LEFTY2 protein – biochemical, small-molecule microarray, 635 nm fluorescence scan, primary screen (AID 1110). To be noted: higher = more signal.
Chain of Left-right determination factor 2 (Homo sapiens) (O00292 whole entry, looked up): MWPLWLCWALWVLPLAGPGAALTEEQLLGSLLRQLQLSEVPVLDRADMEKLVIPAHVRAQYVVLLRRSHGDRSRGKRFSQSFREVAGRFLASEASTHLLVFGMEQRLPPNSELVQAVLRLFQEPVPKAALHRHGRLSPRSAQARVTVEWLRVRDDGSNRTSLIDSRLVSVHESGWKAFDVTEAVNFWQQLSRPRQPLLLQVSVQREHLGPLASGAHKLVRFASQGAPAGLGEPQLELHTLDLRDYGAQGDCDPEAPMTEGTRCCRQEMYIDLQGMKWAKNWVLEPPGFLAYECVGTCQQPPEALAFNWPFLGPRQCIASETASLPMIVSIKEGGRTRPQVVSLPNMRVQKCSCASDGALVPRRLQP
The target of assay [4] is Calmodulin-1 (Homo sapiens) (UniProt P0DP23). Briefly: small molecules binding calmodulin-1 with EGTA – biochemical, small-molecule microarray, Cy5-labelled CALM1, profiling panel (AID 1111).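 Further: labelled calmodulin applied in Tris saline Tween buffer holding calcium plus EGTA and DTT.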 To be noted: Cy5-CALM1 binding fluorescence, higher = more signal.
Assay [5] has the same target. The assay can be described thus: small molecules binding Ca-loaded calmodulin-1 – biochemical, small-molecule microarray, Cy5-labelled CALM1, plus calcium, artefact control for SMM control-protein annotation, profiling panel (AID 1112).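 Further: score merges spot fluorescence with signal to noise from triplicate slides.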 To be noted: Cy5-CALM1 binding fluorescence, higher = more signal.
Assay [6] in a line: probe aWnt5a binding to arrayed compounds – biochemical, biotinylated probe, 635/667 nm fluorescence, primary screen (AID 1113).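 Further: score merges 667 nm fluorescence intensity with signal-to-noise per printed feature.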 To be noted: small-molecule microarray, higher = more signal.
Assay [7] is described as follows: probe aShh binding to arrayed compounds – biochemical, biotinylated probe, 635/667 nm fluorescence, primary screen (AID 1114).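 Further: probe is biotin-labelled aShh protein from a stem cell growth factor screen; measures binding of labelled protein to compounds printed on the slide; score merges feature fluorescence at 667 nm with signal-to-noise.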 To be noted: small-molecule microarray, higher = more signal.
Assay [8] is described as follows: probe aNog binding to arrayed compounds – biochemical, biotinylated probe, 635/667 nm fluorescence, primary screen (AID 1115).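 Further: probe is biotinylated aNog protein used at 0.15 µg/mL for 1 h at 4 C; z-score combines 667 nm fluorescence of each spot with its signal to noise.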 To be noted: small-molecule microarray, higher = more signal.
The target in assay [9] is Torsin-1A-interacting protein 1 (Homo sapiens) (UniProt Q5JTV8). The assay can be described thus: compound microarray binding of lysate hLAP1 – cell lysate, small-molecule microarray, COS7 lysate, 635/667 nm fluorescence, primary screen (AID 1116). To be noted: 635 nm fluorescence, higher = more signal.
Chain of Torsin-1A-interacting protein 1 (Homo sapiens) (Q5JTV8 whole entry, looked up): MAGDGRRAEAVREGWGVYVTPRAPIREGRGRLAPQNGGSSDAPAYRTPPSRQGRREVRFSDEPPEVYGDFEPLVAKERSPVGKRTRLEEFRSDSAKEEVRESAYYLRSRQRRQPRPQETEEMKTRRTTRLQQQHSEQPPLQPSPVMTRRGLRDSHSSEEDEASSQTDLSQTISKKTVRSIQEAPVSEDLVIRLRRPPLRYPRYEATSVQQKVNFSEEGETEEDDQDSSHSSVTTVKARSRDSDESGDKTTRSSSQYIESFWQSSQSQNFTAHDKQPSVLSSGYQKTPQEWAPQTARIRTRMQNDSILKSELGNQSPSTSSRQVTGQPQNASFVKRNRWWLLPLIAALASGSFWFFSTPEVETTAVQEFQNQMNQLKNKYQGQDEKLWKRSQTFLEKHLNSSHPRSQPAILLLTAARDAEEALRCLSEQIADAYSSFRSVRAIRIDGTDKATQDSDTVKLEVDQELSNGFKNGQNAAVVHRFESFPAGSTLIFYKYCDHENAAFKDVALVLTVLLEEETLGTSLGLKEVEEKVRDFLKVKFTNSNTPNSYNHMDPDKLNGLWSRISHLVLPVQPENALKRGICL
The target of assay [10] is Alpha-bungarotoxin (Bungarus multicinctus) (UniProt P60615). Briefly: compounds binding labelled alpha-BTX control protein – biochemical, small-molecule microarray, Alexa647 label, 635/667 nm fluorescence, artefact control for SMM control protein annotation, profiling panel (AID 1117). To be noted: alpha-BTX-A647 binding fluorescence, higher = more signal.
Chain of Alpha-bungarotoxin (Bungarus multicinctus) (P60615 whole entry, looked up): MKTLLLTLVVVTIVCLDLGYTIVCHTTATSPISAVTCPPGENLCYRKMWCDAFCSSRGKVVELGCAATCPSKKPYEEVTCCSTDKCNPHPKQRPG
A further assay has as its target Albumin (Bos taurus) (UniProt P02769). Briefly: compounds binding labelled BSA control protein – biochemical, small-molecule microarray, Alexa647 label, 635/667 nm fluorescence, artefact control for SMM control protein annotation, profiling panel (AID 1118).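 Further: score merges 667 nm emission intensity and signal-to-noise per printed compound spot.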 To be noted: BSA-A647 binding, fluorescence 635 nm, higher = more signal.
A short description of assay [11]: probe aXIP binding to arrayed compounds – biochemical, NeuroSMM set, 635/667 nm fluorescence, primary screen (AID 1119).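 Further: probe is the protein aXip251-270 applied at 1 µg/mL to compound-printed slides; binding of probe to printed compounds measured as 667 nm fluorescence plus signal to noise.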 To be noted: small-molecule microarray, higher = more signal, called active from +8 up or from −8 down.
Assay [12] in a line: probe aNOTCH3 binding on compound microarray – biochemical, small-molecule microarray, 635/667 nm fluorescence, primary screen (AID 1120).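 Further: probe is a biotin-tagged antibody raised against NOTCH3 rather than NOTCH3 protein; score merges spot fluorescence near 667 nm with spot signal to noise.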 To be noted: higher = more signal.
The nature of assay [13]: probe aNOTCH2 binding on compound microarray – biochemical, small-molecule microarray, 635/667 nm fluorescence, primary screen (AID 1121).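 Further: score merges feature fluorescence read at 667 nm with its signal to noise.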 To be noted: higher = more signal.
The target in assay [14] is Carbonic anhydrase 2 (Homo sapiens) (UniProt P00918). The assay can be described thus: compounds binding carbonic anhydrase 2 – biochemical, small-molecule microarray, Alexa647-labelled CAII, profiling panel (AID 1122). To be noted: CAII-A647 binding fluorescence, higher = more signal.
Assay [15] in a line: COS7 lysate on small-molecule microarray, probe aHis, 635 nm (AID 1123).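 Further: z-score combines 667nm fluorescence intensity with signal-to-noise per printed compound spot.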 To be noted: COS7 cell lysate, fluorescence, higher = more signal.
Assay [16] can be described thus: probe aLAP1 signal on lysate-treated microarray – cell lysate, small-molecule microarray, COS7 lysate, primary screen (AID 1124).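 Further: lysate comes from COS7 cells expressing LAP1 and is applied at 0.3 µg/mL; score merges spot fluorescence near 667 nm with signal-to-noise over triplicate slides.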 To be noted: probe aLAP1, fluorescence, higher = more signal.
Another assay deals with Sam68 (KHDRBS1). Briefly: compounds binding KHDRBS1 protein – biochemical, small-molecule microarray, 635 nm fluorescence, primary screen (AID 1125).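 Further: score merges 667 nm channel intensity with signal to noise over triplicate slides.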 To be noted: higher = more signal.
In assay [17] the test system is Chordin-like protein 2 (CHRDL2). The assay can be described thus: compounds binding chordin-like 2 – biochemical, small-molecule microarray, 635 nm fluorescence, primary screen (AID 1126).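 Further: printed compound slides probed with Chrdl2 protein at 4 µg/mL for 1 h at 4 C; score merges 667 nm emission intensity with signal to noise over three replicate slides.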 To be noted: fluorescence 635 nm, higher = more signal.
Assay [18] deals with Concanavalin-A (Canavalia ensiformis) (UniProt P02866). The assay can be described thus: compounds binding concanavalin A lectin – biochemical, small-molecule microarray, Alexa647 label, 635 nm, artefact control for SMM control protein annotation, primary screen (AID 1127).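 Further: z combines 667 nm emission intensity with signal-to-noise across three replicate slides.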 To be noted: ConA-A647 binding fluorescence, higher = more signal.
Chain of Concanavalin-A (Canavalia ensiformis) (P02866 whole entry, looked up): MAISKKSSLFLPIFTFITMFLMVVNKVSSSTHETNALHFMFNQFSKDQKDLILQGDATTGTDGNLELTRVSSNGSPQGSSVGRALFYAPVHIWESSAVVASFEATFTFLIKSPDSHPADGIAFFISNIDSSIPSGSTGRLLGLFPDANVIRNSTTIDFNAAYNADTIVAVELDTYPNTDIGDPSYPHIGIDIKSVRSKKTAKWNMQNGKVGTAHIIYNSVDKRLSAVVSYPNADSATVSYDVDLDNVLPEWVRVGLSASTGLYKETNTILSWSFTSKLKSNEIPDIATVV

Chain of Albumin (Bos taurus) (P02769 whole entry, looked up): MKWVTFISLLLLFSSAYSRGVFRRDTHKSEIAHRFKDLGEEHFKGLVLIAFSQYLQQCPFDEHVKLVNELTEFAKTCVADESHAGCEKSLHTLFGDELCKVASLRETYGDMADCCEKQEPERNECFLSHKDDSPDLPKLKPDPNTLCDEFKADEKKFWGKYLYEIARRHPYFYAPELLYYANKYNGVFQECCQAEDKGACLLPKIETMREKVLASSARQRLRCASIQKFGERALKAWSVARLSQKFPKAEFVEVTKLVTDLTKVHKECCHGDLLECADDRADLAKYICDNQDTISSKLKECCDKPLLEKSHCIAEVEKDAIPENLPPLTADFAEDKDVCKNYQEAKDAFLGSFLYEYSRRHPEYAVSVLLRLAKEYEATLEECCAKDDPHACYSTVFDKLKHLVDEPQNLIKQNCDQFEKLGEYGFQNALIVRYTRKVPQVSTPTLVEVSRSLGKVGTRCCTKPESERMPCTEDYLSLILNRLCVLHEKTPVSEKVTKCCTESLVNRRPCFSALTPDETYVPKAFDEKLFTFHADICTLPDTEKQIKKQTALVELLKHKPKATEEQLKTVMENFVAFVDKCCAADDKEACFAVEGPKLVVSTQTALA

In the case of `CCCCC(O)C1C=CC2C(=O)NC(=O)C2N1Nc1ccccn1` (stereo not given), the composite z-score was -0.382 in [1]; 0.132 in [3]; -0.0937 in assay [4]; -0.466 in [5]; -0.1 in [6]; 0.25 in assay [7]. Moreover, the composite z-score was 0.289 in assay [8]; 0.233 in [9]; 0.275 in assay [10]; 0.082 with Albumin (Bos taurus); -0.155 in [12]; 0.0377 in assay [13]. Besides, the composite z-score was 0.885 in assay [14]; -0.234 in assay [15]; 0.386 in assay [16]; -1.01 with Sam68 (KHDRBS1); -0.0858 in [17]; 0.344 in assay [18]. For the same molecule, in assay [2], the z-score was -1.11. In addition, in assay [11], the composite Z-score was 0.0557 (inactive).

In the case of `CCOC(=O)C1=CC[C@@H](c2ccccc2Cl)N(S(=O)(=O)c2ccc(C)cc2)[C@H]1c1cccc(OC)c1`, the composite z-score in [1] is 0.414; in [3], -0.0038; in assay [4], 0.107; in [5] it was 0.369; in [6], 0.0382; in [7] it was 0.123. In addition, the composite z-score in assay [8] is 0.216; in [9] it was 0.111; in assay [10], 0.253; with Albumin (Bos taurus), 0.453; in assay [12], -0.014; in [13] it was -0.115. The composite z-score in assay [14] is 0.304; in assay [15], 0.878; in assay [16], -0.151; with Sam68 (KHDRBS1), 0.371; in assay [17], -0.0126; in assay [18] it was 0.577. Moreover, the z-score in assay [2] is -0.587. Besides, the composite Z-score in assay [11] was -0.161 (inactive).

Consider `COC(=O)Cn1c(C(=O)N(C)C)cc2c1C[C@H]1CN(C(=O)c3ccccc3)[C@@](Cc3ccc(OC)cc3)(C(=O)OC)[C@@H]21`, for which the composite z-score in assay [1] is 1.3; in assay [3], -0.212; in assay [4], 0.966; in assay [5], -0.39; in assay [6], 0.409; in assay [7] it was 0.297. In addition, the composite z-score is 2.26 in [8]; 1.8 in [9]; 0.299 in assay [10]; 0.938 with Albumin (Bos taurus); 0.332 in [12]; -0.037 in assay [13]. The composite z-score is 0.845 in assay [14]; 3.28 in [15]; -0.0169 in [16]; 1.08 in the assay with Sam68 (KHDRBS1); -0.108 in assay [17]; 0.812 in assay [18]. The molecule further had a z-score in assay [2] of -1.69. The composite Z-score in assay [11] was -0.945 (inactive).

As to `CC(C)CNC(=O)[C@@H]1c2ccccc2C(=O)N(C(C)C)[C@H]1c1ccc(CO)cc1`, the composite z-score was -0.043 in [1]; -0.269 in [3]; -0.451 in assay [4]; 0.0584 in assay [5]; -0.24 in [6]; -0.2 in [7]. For the same molecule, the composite z-score in assay [8] is 0.49; in [9], 1.58; in assay [10], -0.75; with Albumin (Bos taurus), 0.121; in assay [12], -0.153; in [13] it was -0.0454. In addition, the composite z-score in assay [14] was 0.757; in assay [15], 0.435; in assay [16], 1.25; in the assay with Sam68 (KHDRBS1), -0.463; in [17], 0.0021; in [18], -1.56. The z-score in assay [2] is -0.972. The composite Z-score in [11] is 0.337 (inactive).

As to `NCCCC[C@@H]1NC(=O)[C@H]2C[C@@H](C(=O)O)[C@@H](c3cccc(OCCO)c3)N2C1=O`, the composite z-score was 1.4 in [1]; 1.53 in [3]; 0.441 in assay [4]; -0.197 in [5]; 0.0017 in assay [6]; 0.166 in [7]. Further, the composite z-score was 1.33 in assay [8]; 1.07 in assay [9]; 2.12 in [10]; 0.294 with Albumin (Bos taurus); 0.526 in assay [12]; -0.0106 in assay [13]. For the same molecule, the composite z-score in assay [14] was found to be 0.396; in assay [15], 2.88; in assay [16], 0.521; in the assay with Sam68 (KHDRBS1), 1.29; in assay [17], 1.39; in assay [18], 1.1. Further, the z-score in [2] is -1.56. The composite Z-score in assay [11] was 1.71 (inactive).

The values are drawn from PubChem BioAssay.
